Out of some 320,000 compounds screened, about 3,300 (1%) were called active. This excerpt belongs to a sample that is enriched for actives. Unmarked numbers belong to inactive results.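 Rule for the calls: active = every valid replicate shows activation above 250% relative to neutral control wells; inactive = the rest, any valid replicate at or below 250%.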

Experimental findings from PubChem BioAssay AID2716 (Broad Institute, 2010) are described below.

A short description of the assay: yeast Mot1-301 growth rescue at high temperature, primary screen, SUMOylation pathway inhibitor project, S. cerevisiae, ATP luminescence, 38.5C (AID 2716).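 Note: OY570 slx delta 5 strain wells were the positive control but not used for scaling.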 The settings on record: S. cerevisiae Mot1-301 growth rescue, at 18.8 µM, hits give high values, percent above DMSO median, 100 means doubled.
For `CC(C)N(C(=O)CSc1nc(COc2ccccc2)nc2ccccc12)C(C)C`, the growth rescue was -2%. For `CCc1nccn1S(=O)(=O)c1cccc([N+](=O)[O-])c1`, the growth rescue was 1.13%. For `COC(=O)c1ccc(COc2cc([N+](=O)[O-])cc3cccnc23)cc1`, the growth rescue is -14.7%. With `CC(C)CCNc1nc(N2CCCC2)c2c(c1C#N)CCN(C)C2`, the growth rescue is -30.6%. Regarding `Cc1ccc(S(=O)(=O)NC2CCCCCC2)cc1`, the growth rescue was 297% (active).

On to `CCc1cc(=O)oc2cc(C)cc(OC(C)C(=O)O)c12` (configuration not stated), for which the growth rescue was -0.434%. Consider `O=C(Nn1cnnc1)c1cc(Cl)ccc1Cl`, for which the growth rescue is 4.55%.

In the case of `CNC(=O)/C(C#N)=C/c1c(F)cccc1Cl`, the growth rescue was -36.4%.

`O=C(NCc1ccccc1Cl)c1ccc2c(=O)n(CC3CCCO3)c(=S)[nH]c2c1` (configuration not stated): the growth rescue was -7.73%. With `CCOc1ccc(Cn2c(SCCCCC#N)nc3c2c(=O)n(C)c(=O)n3C)cc1OCC` the figure was 395% (active); with `CSc1nc(N(C)NC(=O)c2cccc(C)c2)c2ccccc2n1`, -1.55%. As for `COc1ccc(OC)c(NC(=O)c2ccc3c(c2)C(=O)N(c2ccc(OC(C)=O)cc2)C3=O)c1`, the figure is -1.05%; as for `O=C(CN1C(=O)/C(=C/c2ccccc2F)Sc2ccccc21)NCc1cccnc1`, -3.97%. Turning to `CC(C)Oc1ccc(Oc2ccc(C(F)(F)F)cn2)cc1`, the growth rescue is 21.9%. As for `CN(C)Cc1c(C#N)c2ccccc2n1C`, the growth rescue was 63.2%.

Consider `CCN(CC)CCNCc1ccc(OCc2ccc(Cl)nc2)c(OC)c1`, for which the growth rescue was -8.12%. Regarding `COc1cc(NC(=O)C2=CC(c3ccc(C)cc3)=NS(=O)(=O)N2C)cc(OC)c1OC`, the growth rescue is 18.9%. Take `CCn1c(SCC(=O)N/N=C/C=C/c2ccccc2[N+](=O)[O-])nnc1-c1ccccc1`: the growth rescue was -1.22%.

Consider `Cc1ccc(Cc2nnc(SCC(=O)Nc3ccc(C)cc3C)[nH]c2=O)cc1`, for which the growth rescue was 3.03%.

As to `COCC1CCN(C(=O)CCc2nnc(C3(c4ccc(Cl)cc4)CCC3)o2)C1` (configuration not stated), the growth rescue was -10.9%. As for `COc1ccc(OC)c2c(N)c(C#N)c(C(F)(F)C(F)(F)F)nc12`, the figure is 790% (active); as for `Cc1ccc(C(=O)OCC(=O)N2CCCCCC2)cc1S(=O)(=O)N1CCOCC1`, 6.73%; as for `CCCCn1c(SCC(=O)NCCc2ccc(OC)c(OC)c2)nc2c1c(=O)n(C)c(=O)n2C`, -22.4%.

On to `COc1ccc(N2C(=O)C(CC(=O)Nc3ccc(F)cc3)N(CCc3cccs3)C2=O)cc1` (configuration not stated), for which the growth rescue is 700% (active). As for `Cc1ccc(N(C(=O)Cc2cccs2)C(C(=O)NCC2CCCO2)c2ccncc2)cc1` (configuration not stated), the figure is 5.34%; as for `O=C(NCC(=O)N(c1ccccc1)C(C(=O)NCC1CCCO1)c1ccccc1)c1cccs1` (configuration not stated), 679% (active). For `Cc1sc2ncnc(Sc3nc4ccccc4s3)c2c1C`, the growth rescue was 512% (active). With `Cc1nn(Cc2ccccc2)c(C)c1NS(=O)(=O)c1ccccc1` the figure was 0.754%; with `CCc1ccc(S(=O)(=O)N/N=C\c2ccc([N+](=O)[O-])o2)cc1`, -9.87%. For the compound `CCOc1cc2[nH]c(=S)n(Cc3ccc(C(=O)N4CCN(C)CC4)cc3)c(=O)c2cc1OCC`, the growth rescue is -1.75%.

In the case of `COc1cc(OC)cc(C(=O)NCCCn2ccnc2)c1`, the growth rescue is 0.871%. Take `Cc1cc(C)n(C(=O)c2ccc(S(=O)(=O)N3CCCC3)cc2)n1`: the growth rescue was 1400%. Regarding `Cc1cccc(C)c1NC(=O)N1CC(C)OC(C)C1` (configuration not stated), the growth rescue is -5.77%. Consider `COC(=O)CCCC1=CC2=CC(=O)C(C)(OC(=O)c3cccs3)C(=O)C2=CN1CC(C)C` (configuration not stated), for which the growth rescue was 13.6%. As for `COc1cc(/C(=C/c2ccccc2)c2ccccc2)c2c(c1)oc1ccccc12`, the figure is 1.69%. Consider `CCOCCCNCc1ccc(OCc2ccc(F)cc2)c(OC)c1`, for which the growth rescue was 445% (active).

Take `Nc1c(-c2cccc(Cl)c2)cnn1-c1cccc([N+](=O)[O-])c1`: the growth rescue was 0.816%. As for `COc1cc(CNCc2ccc3c(c2)OCO3)c([N+](=O)[O-])cc1OC`, the growth rescue is 1080% (active). With `O=C(OCC(=O)N1CCc2ccccc21)C1CCCN1S(=O)(=O)c1ccc(Cl)cc1` (configuration not stated) the figure was 4.88%; with `CCn1c(=N)c(C(=O)NCCCOC)cc2c(=O)n3cccc(C)c3nc21`, 327% (active); with `CN(C)CCCN(Cc1cc2cc3c(cc2[nH]c1=O)OCCO3)C(=O)NC1CCCCC1`, 4.3%. Take `CC1(C)Cc2c(sc(NC(=O)C(=O)NCC3CCCO3)c2C(=O)O)CO1` (configuration not stated): the growth rescue is -46.3%.

In the case of `COCCCN1C(=O)c2ccc(C(=O)OCC(=O)NCc3ccccc3OC)cc2C1=O`, the growth rescue is -4.61%. With `Cc1nc2sc(C(c3ccco3)N3CCC4(CC3)OCCO4)c(O)n2n1` (configuration not stated) the figure was -10%; with `COc1ccc(NC(=O)CSc2nnc(-c3cccs3)n2Cc2ccco2)cc1OC`, 22.9%; with `COc1ccc(-c2cn(-c3ccc(C)cc3)c(=O)n2CC(=O)Nc2ccc(OC)c(OC)c2)cc1`, 737% (active).

On to `Cc1ccc(CC2CC(=O)N(c3cc(C)ccc3C)C2=O)cc1` (configuration not stated), for which the growth rescue was -12%.

For `Cc1ccc2c(c1)N(CC(=O)NCC1CCCO1)C(=O)CO2` (configuration not stated), the growth rescue was 346% (active). Regarding `COc1ccc(NC(=O)c2cc3nc(-c4ccccc4)cc(C)n3n2)cc1OC`, the growth rescue was 50%. With `COc1ccc(Cl)cc1NC(=O)CNc1ccccc1F` the figure was 0.922%.

For the compound `CC(Oc1ccccc1[N+](=O)[O-])C(=O)N/N=C/c1ccoc1` (configuration not stated), the growth rescue was 547% (active).

Turning to `Cc1ccc(S(=O)(=O)N2CCOCC2)cc1C(=O)NCc1ccc(F)cc1`, the growth rescue was 2.54%. With `COc1ccccc1CCNC(=O)C(=O)NCCC1CCCCN1S(=O)(=O)c1cccs1` (configuration not stated) the figure was -12.1%; with `Cc1onc(-c2ccccc2Cl)c1C(=O)OCC(=O)c1ccccc1`, -4.82%. In the case of `CCCCCCCCc1c(O)nc(-n2[nH]c(C)c(CCO)c2=O)[nH]c1=O`, the growth rescue was 605% (active).

Take `COCCn1c(C)cc(C(=O)CSc2nnc(C3CC3)n2C2CC2)c1C`: the growth rescue is 9.96%.

For `Cc1ccc(N(C(=O)c2ccc(S(=O)(=O)N(C)C)cc2)C2C=CS(=O)(=O)C2)cc1` (configuration not stated), the growth rescue is -4.36%. With `Cc1ccc2c(c1)C(O)(CC(=O)c1cccnc1)C(=O)N2` (configuration not stated) the figure was 1220% (active). For `Cc1ccc(-c2cn3cc(C)ccc3n2)cc1`, the growth rescue was 297% (active). In the case of `CNS(=O)(=O)c1ccc(NC(=O)Nc2ccc3c(c2)OCO3)cc1`, the growth rescue is -8%.

Turning to `O=C(Cn1ccc2cc(S(=O)(=O)N3CCCC3)ccc21)NCc1ccccc1`, the growth rescue was -15.1%. With `Nc1nc(SCc2cccc(Br)c2)n[nH]1`, the growth rescue is 332% (active). As for `CCN(CC)c1ccc(C(=O)OCC(=O)c2ccco2)cc1`, the figure is -12.1%; as for `CCOC(=O)c1ccc(N2C(=O)CC(N(C)Cc3ccccc3)C2=O)cc1` (configuration not stated), 94.8%; as for `COc1cccc(CNC(=O)CCCC(=O)Nc2cccc([N+](=O)[O-])c2)c1`, -7.72%. With `COc1ccc(CCNC(=O)C(=O)NCC2OCCN2S(=O)(=O)c2ccc(OC)c(C)c2)cc1` (configuration not stated) the figure was 0.71%; with `Nc1nc(COC(=O)CCC(=O)c2ccc(Cl)cc2)nc(Nc2ccccc2)n1`, 18.5%. In the case of `O=C1CC2(CCCCC2)Oc2ccc(OCC(=O)N3CCOCC3)cc21`, the growth rescue is -29.5%. Regarding `O=C(NNS(=O)(=O)c1c(F)cc(F)c(Cl)c1F)C12CC3CC(CC(C3)C1)C2`, the growth rescue was 1720% (active). Consider `COc1ccc(-c2c(C#Cc3ccsc3)c3cc(-c4ccc(CN5CCOCC5)cc4)ccc3n2C)cc1`, for which the growth rescue was -20.4%. As for `COc1ccc(S(=O)(=O)NC(C)C(=O)Nc2cccc([N+](=O)[O-])c2)cc1` (configuration not stated), the figure is -16.6%. With `CCC(CO)Oc1cc(NCc2ccccc2)c2ncn(C3CCCC3)c2c1` (configuration not stated) the figure was 9.9%; with `O=C(NCc1ccco1)C(c1ccncc1)N(C(=O)Cn1nnc2ccccc21)c1ccccc1` (configuration not stated), 5.81%.

`COc1ccccc1CC(=O)Nc1ccc([N+](=O)[O-])cc1OC`: the growth rescue is -7.23%. In the case of `O=C(NNC(=O)c1ccc(-n2cncn2)c([N+](=O)[O-])c1)c1ccccc1`, the growth rescue was 126%. As for `O=C(CSc1nnc(-c2ccncc2)o1)Nc1cccc(Cl)c1`, the figure is -11.5%; as for `CC(=O)N1CCc2cc(Br)cc(S(=O)(=O)CCC(=O)Nc3c(C)n(C)n(-c4ccccc4)c3=O)c21`, 461% (active); as for `COc1ccc(NC(=O)CSc2ccc(-c3ccco3)nn2)c(OC)c1`, -3.7%.

Turning to `Cc1ccc([C@@H]2CC=C(C(=O)O)[C@H](c3cccc(Cl)c3)N2S(=O)(=O)c2ccc(C)cc2)cc1`, the growth rescue was 24.4%. As to `COC(=O)CCCC1=CC2=CC(=O)C(C)(OC(=O)c3cccs3)C(=O)C2=CN1CC1CC1` (configuration not stated), the growth rescue is 414%.

With `O=C(c1ccccc1)N1CCN(C(=O)c2cc3nc(-c4ccccc4)cc(C(F)(F)F)n3n2)CC1`, the growth rescue is -13.8%. As for `Cc1ccc(NC(=O)[C@H](Cc2ccccc2)NC(=O)C2CCNCC2)cc1`, the figure is 2.72%. With `CC1CN(C(=S)Nc2cccc(F)c2)CC(C)O1` (configuration not stated) the figure was -11.7%. Consider `CCN(CC)CCCNC(=O)c1cc2c(=O)[nH]c3ccc(C)cc3c2s1`, for which the growth rescue is 6.48%.

For `COC(=O)c1sccc1NC(=O)CC1C(=O)NCCN1C(=O)Nc1ccc(F)cc1F` (configuration not stated), the growth rescue is 848% (active). `O=[N+]([O-])/C=C/c1ccc2c(ccn2Cc2ccccc2)c1`: the growth rescue was 436% (active). As for `CCCCN(C(=O)COc1ccc(NC(C)=O)cc1)C1CCS(=O)(=O)C1` (configuration not stated), the figure is 0.599%. With `COc1ccc(N2CCN(C(=O)c3ccccc3NC(=O)C3=C(C)OCCS3)CC2)cc1` the figure was 46.6%. With `CSc1ccc(S(=O)(=O)NC2CCCCC2)cc1` the figure was 5.7%; with `Nc1cc(N)nc(SCc2cccc(F)c2)n1`, 35.9%. On to `Cc1ccc(S(=O)(=O)n2cnc3ccccc32)c(C)c1`, for which the growth rescue is -12.4%.

For `COc1ccc(CCNC(=O)/C(C#N)=C2\N=C(NC(=O)c3cccs3)c3ccccc32)cc1`, the growth rescue is -22.6%. As for `CCCc1c(C(=O)N/N=C(\C)CCc2ccc(OC)cc2)nnn1-c1nonc1N`, the growth rescue is 3.62%.

As to `Cc1ccc(S(=O)(=O)CCC(=O)OCc2ccccc2)cc1`, the growth rescue was -4.25%. As to `CC1(c2ccccc2)NC(=O)N(CC(=O)Nc2cc(Cl)ccc2N2CCOCC2)C1=O` (configuration not stated), the growth rescue is 268%. `CCOc1ccc(C(C(=O)NC2CCCC2)N(C(=O)c2snc(C(N)=O)c2N)C2CCCC2)cc1` (configuration not stated): the growth rescue was 922% (active). With `COc1ccccc1CNC(=O)[C@@H]1CCCN1C(=O)[C@@H]1Cc2ccccc2CN1C(=O)OC(C)(C)C`, the growth rescue is -1.52%.
